# Assay results published in PubChem BioAssay AID463173 (ICCB-Longwood Screening Facility, Harvard Medical School, 2010).
# Among all 52,000 compounds or so, about 4,300 (8.3%) were called active. The entries come from a sample that favours actives as a whole. Unmarked numbers belong to inactive results. Rule as the data show it: active = survival mostly below about 52% (no sharp cut-off); inactive = mostly above about 56%.
# Test system: DeltatarO mutant
# Assay: growth inhibition of S. aureus wild type versus tarO mutant, primary screen, teichoic acid synthesis inhibitors, RN4220, OD600 (AID 463173)
# Conditions: OD600, 18 h, hits give low values, screened at 18.75 µg/mL (by protocol)
row,SMILES,survival
1,CCCN(CCC)CCNC(=O)c1cc(-c2ccc(Br)s2)nc2ccccc12,68%
2,Cc1ccc(NC(=O)C2CCCN2S(=O)(=O)c2cccc3nsnc23)c(C)c1 (configuration not stated),78%
3,O=C(Cn1ncc2c(=O)oc3ccccc3c21)NCc1ccc(Cl)cc1,86%
4,CCCc1nn2c(=O)cc(COC(=O)c3ccco3)nc2s1,77%
5,Cc1ccc(CNC(=O)c2cccc(Nc3nc4ccccc4n4nnnc34)c2)cc1,45%
6,CCOC(=O)c1ccc(NC(=O)c2cc(=O)c3ccc(C)c(C)c3o2)cc1,45% (active)
7,Cc1ccc(-c2nc(Cn3c(=O)cc(-c4ccccc4)c4c(C)nn(C)c43)c(C)o2)cc1,108%
8,CCc1ccc(CSc2nc(-c3ccccc3OC)nc3c2Cc2c(CO)cnc(C)c2O3)cc1,90%
9,CCOc1ccc(C(c2c(O)cc(C)n(CCOC)c2=O)N2CCC(C)CC2)cc1 (configuration not stated),73%
10,CCN(CC)N=Nc1ccc(S(=O)(=O)N=C(C)O)cc1,87%
11,COC(=O)Cn1c(CN2CCN(c3ccc(OC)cc3)CC2)nc2c1c(=O)[nH]c(=O)n2C,88%
12,CCSc1ncc(Cl)c(C(=O)Nc2ccc(S(=O)(=O)N(C)c3ccccc3)cc2)n1,71%
13,CC(=O)c1ccc(NC(=O)COc2ccccc2-c2nc(C)no2)cc1,95%
14,Cc1cc(C)nc(SCC(=O)Nc2ccc(N3CCOCC3)cc2)n1,82%
15,CN(C(=O)CSc1nc2ccc(NC(=O)c3cccc(F)c3)cc2s1)c1ccccc1,69%
16,O=C(NC(=S)NCc1ccccc1)c1ccco1,71%
17,Cc1cc(C)n(-c2nc3ccccc3nc2Nc2ccc(Cl)c(C(=O)OC(C)C)c2)n1,99%
18,O=C(Nc1ccc(F)c(F)c1)c1nc2ncccn2n1,82%
19,COc1cc(/C=C/c2nc3cc(Cl)ccc3c(=O)n2-c2cccc(C(F)(F)F)c2)cc(OC)c1OC,96%
20,CCS(=O)(=O)N1CCc2cc(C(=O)Nc3cccc(Cl)c3C)ccc21,86%
21,CCc1nnc(NC(=O)CSC2=NC(=O)C(NC(C)=O)C(=O)N2)s1 (configuration not stated),99%
22,CCOC(=O)c1c(C)[nH]c(C)c1S(=O)(=O)NCC(=O)Nc1ccc(CC)cc1,96%
23,CCOc1ccc(NC(=O)Cn2c(=O)n(Cc3nc(-c4ccccc4)no3)c(=O)c3cc4c(cc32)OCO4)cc1,89%

row,SMILES,survival
1,CC(OC(=O)CN1C(=O)COc2ccccc21)C(=O)NCc1cccs1 (configuration not stated),100%
2,CCc1ccc(NC(=O)CSc2nnc(-c3nonc3NC(C)=O)n2-c2ccccc2)cc1,43% (active)
3,CCOC(=O)c1c(C)sc(-c2c(-c3ccc(OC)c(F)c3)[nH]c3c2c(=O)[nH]c(=O)n3C)c1O,117%
4,CCCCN1C(=O)c2[nH]nc(-c3ccccc3O)c2C1c1cc(Br)c(O)c(OC)c1 (configuration not stated),2% (active)
5,CCc1nc(-c2cc(S(=O)(=O)N3CCN(c4ccccc4)CC3)ccc2OC)no1,51%
6,O=C(CCNS(=O)(=O)c1ccc(Br)s1)Nc1ccc(Br)cc1,40% (active)
7,COc1ccc(NC(=O)Cn2ccn(-c3ccccc3)c(=O)c2=O)cc1,52%
8,COc1ccccc1CNC(=O)C1CCN(S(=O)(=O)c2c(C)noc2/C=C/c2cccs2)CC1,59%
9,COCCCNC(=O)c1oc2c(c1C)-c1nn(Cc3ccccc3Cl)cc1CC2,66%
10,CCOC(=O)c1ccc(N2C(=O)c3n[nH]c(-c4cccs4)c3C2c2cccc(O)c2)cc1 (configuration not stated),-5% (active)
11,Clc1cc2c(cc1C=Nc1ccc(N3CCOCC3)cc1)OCO2,83%
12,Cc1ccccc1CN1C(=O)C2(c3ccccc31)N(c1ccccc1)C(=O)CS2(=O)=O (configuration not stated),124%
13,Cc1c(NC(=O)Nc2ccc(Cl)c(C(F)(F)F)c2)c(=O)n(-c2ccccc2)n1C,124%
14,CCOC(=O)COc1ccc(CC)cc1C(=O)c1ccn2nc(-c3ccc(C)cc3)cc2n1,75%
15,Cc1ccc(OCC(=O)Nc2nnc(SCc3cc(=O)n4cccc(C)c4n3)s2)cc1,76%
16,CC(=O)c1ccc(NC(=O)c2ncn(-c3ccccc3)n2)cc1,34% (active)
17,COc1cccc(-c2csc(N3CCN(C(=S)NCc4ccco4)CC3)n2)c1,91%
18,Cc1ncc(COC(=O)C(C)C)c2cc(C(=O)Nc3ccccc3C(F)(F)F)c(=O)oc12,134%
19,CC(C)c1ccc(NC(=O)C2CCC(CNS(=O)(=O)c3ccc4c(c3)CCCC(=O)N4)CC2)cc1 (configuration not stated),73%
20,COC(=O)c1c(NC(=O)c2cccs2)sc2c1C(C(=O)OC)CC2 (configuration not stated),94%
21,Cc1ccc2nc(N3CCN(c4ccc(F)cc4)CC3)c3nnnn3c2c1,55%
22,COCCNC(=O)c1ccc(-n2c(-c3ccccc3)cc3c2CCCCC3)cc1,110%
23,Clc1ccc(OCc2nc3ccccc3n2Cc2ccccc2)c(Cl)c1,14% (active)

row,SMILES,survival
1,CCOc1ccc(NC(=O)NCCN2CCN(c3ccccc3F)CC2)cc1,87%
2,CCC(=O)N1CCc2cc(Br)cc(S(=O)(=O)N3CCCC(C(=O)Nc4ccc(OC)cc4OC)C3)c21 (configuration not stated),65%
3,COc1ccc(-c2cc(C)no2)cc1S(=O)(=O)N1CCOc2ccccc21,73%
4,Cc1ccc(CNC(=O)c2cc3ccc4cccnc4c3[nH]2)cc1,32% (active)
5,COc1ccccc1OCCn1c(C(C)Oc2ccccc2)nc2ccccc21 (configuration not stated),66%
6,CCC(Sc1ncnc2sc3c(c12)CCCC3)C(=O)OCC(C)C (configuration not stated),-6% (active)
7,O=C(NCCc1ccccc1)C1CCC(CNS(=O)(=O)c2ccccc2)CC1 (configuration not stated),91%
8,CCC(Oc1ccccc1)C(=O)Nc1nnc(S(=O)(=O)N2CCCC2)s1 (configuration not stated),103%
9,COc1ccc(OC)c(NC(=O)CN(c2ccccc2OC)S(=O)(=O)c2ccc(C)cc2)c1,54%
10,COc1cc(-c2nc(Cn3nnc(C(=O)Nc4ccccc4C)c3C)c(C)o2)cc(OC)c1OC,58%
11,Cc1ccc(NC(=O)Cn2c(=O)cc(-c3ccccc3)c3c(C)nn(C)c32)c(Cl)c1,78%
12,CC(C)Oc1ccc(C(=O)N2CC(=O)Nc3ccc(F)cc3C2c2ccc(F)cc2)cc1 (configuration not stated),53%
13,Clc1ccc(C(c2ccccc2)c2c[nH]c3ccccc23)s1 (configuration not stated),-3% (active)
14,Cc1ccc(-n2ncc(C(=O)NCc3cccs3)c2C2CCN(C(=O)OC(C)(C)C)CC2)cc1C,91%
15,CC(C)Oc1ccc(CNC(=O)c2ccc(NC(=O)N3CCSc4ncccc43)cc2)cc1,6% (active)
16,Cc1ccc(C)c(N2CCN(C(=O)c3ccc4c(Cl)c5c(nc4c3)CCCC5)CC2)c1,98%
17,C=CCc1c(C)nc2nc(SCC(=O)Nc3cccc(Cl)c3)nn2c1C,102%
18,Cc1ccc(NC(=O)Cn2c(=O)ccc3cc(S(=O)(=O)N4CCCC4)ccc32)cc1C,98%
19,COc1ccc(OC)c(NC(=O)Cn2c(=O)c3cccn3c3ccccc32)c1,41% (active)
20,CCOc1ccc(-c2nnc(SCC(=O)NC3CCCC3)nc2-c2ccc(OCC)c(OC)c2)cc1OC,71%
21,CCOc1ccc(Br)cc1C1C(C(=O)OC)=C(C)NC2=C1C(=O)c1ccccc12 (configuration not stated),48%
22,c1ccc(-c2cnnn2-c2ccccc2)cc1,87%
23,CCC(Oc1ccccc1)C(=O)Nc1ccc(OCc2cc(=O)n3ccc(C)cc3n2)cc1 (configuration not stated),91%

row,SMILES,survival
1,O=C(CCn1c(=O)c2cccn2c2ccc(F)cc21)NCc1ccccc1F,45% (active)
2,CCC1CN(C(=O)N2CCC(C(=O)NCc3ccc(C)o3)CC2)c2ccccc2O1 (configuration not stated),87%
3,Cc1ccc2oc(=O)n(CCCOc3ccc(Cl)cc3)c2c1,-3% (active)
4,O=C(c1ccccc1Cl)N1CCC(c2nc3ccccc3s2)CC1,57%
5,CC(C)Oc1ccc(NC(=O)c2cc3ccccc3o2)cc1,40% (active)
6,Cc1ccccc1NC(=O)CN1C(=O)CCn2nc(-c3cccn3C)cc21,83%
7,CCOc1ccc(-c2cccc(NS(=O)(=O)c3ccccc3C(F)(F)F)c2)nn1,91%
8,CS(=O)(=O)N1CCc2cc(C(=O)Nc3ccc(S(N)(=O)=O)cc3)ccc21,48%
9,CC(=O)Nc1ccc(NC(=O)C2CCN(S(=O)(=O)c3ccc4c(c3)CCCC(=O)N4)CC2)cc1,85%
10,O=C(CCN1CCOCC1)N1N=C(c2ccccc2)CC1c1ccco1 (configuration not stated),89%
11,CCc1cc(=O)[nH]c(SCc2nc(-c3ccccc3C)no2)n1,84%
12,C#CCOc1ccc(-c2nnc(Nc3ccc(NC(C)=O)cc3)c3ccccc23)cc1,60%
13,CCC1CN(C(=O)N2CCC(C(=O)NCc3ccc(OC)cc3OC)CC2)c2cc(C)ccc2O1 (configuration not stated),79%
14,CC(=O)N1c2ccccc2Sc2ccccc21,102%
15,O=C(Nc1ccc(F)cc1C(F)(F)F)C1CCN(c2ncccn2)CC1,76%
16,O=C(NCCc1csc(-c2ccc(Cl)cc2)n1)c1cccs1,89%
17,O=C(c1ccc2c(c1)N(Cc1ccc(Cl)cc1)C(=O)c1ccccc1S2(=O)=O)N1CCOCC1,96%
18,CC(=O)c1ccc(S(=O)(=O)Nc2ccc(-c3cn4c(C)csc4n3)cc2)cc1,-5% (active)
19,Cc1ccc(C)c(N2CCN(Cc3csc(C)c3C)CC2)c1,77%
20,CCOC(=O)C1CCCN(S(=O)(=O)c2cc(Br)cc3c2N(C(C)=O)CC3)C1 (configuration not stated),72%
21,COc1ccc(NC(=O)c2oc3ccccc3c2NC(=O)c2cccc(F)c2)c(OC)c1,95%
22,O=C(Cn1nc(-c2ccccc2)nc(Cc2ccccc2)c1=O)Nc1ccccc1,90%
23,Cc1ccc(NC(=O)CCCc2nc(-c3ccco3)no2)cc1Cl,80%
